Source: PubChem (National Center for Advancing Translational Sciences (NCATS))
D3 ag: activates the human D3 dopamine receptor | hit rate 0.58% among 410,000 | max activation, % | P35462 | D3R DiscoveRx beta-arrestin cells, luminescence, 90 min; in the data active means max activation above about 30%; further: 0% is about no effect
Target sequence (P35462 whole entry, looked up): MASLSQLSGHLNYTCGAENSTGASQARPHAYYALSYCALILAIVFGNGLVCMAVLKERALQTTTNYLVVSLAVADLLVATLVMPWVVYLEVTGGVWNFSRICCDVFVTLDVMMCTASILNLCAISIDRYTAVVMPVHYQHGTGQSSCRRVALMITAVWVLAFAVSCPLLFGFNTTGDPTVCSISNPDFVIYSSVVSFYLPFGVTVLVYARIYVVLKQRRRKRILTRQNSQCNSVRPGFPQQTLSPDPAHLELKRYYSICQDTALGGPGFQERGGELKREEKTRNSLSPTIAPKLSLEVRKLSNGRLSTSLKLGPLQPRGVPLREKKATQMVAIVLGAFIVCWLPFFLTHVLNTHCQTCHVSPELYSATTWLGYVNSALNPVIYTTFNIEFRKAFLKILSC
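Cells at 1500/well, incubated overnight, then treated with pinned compounds (dopamine as control) for 90 min at 37 degrees C. DiscoveRx reagent added for 30 - 60 minutes at room temperature; luminescence read.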
GLP-1R inv ag: inverse agonists of human GLP-1 receptor; P43220; HEK293 GLP-1R CRE-luciferase, luminescence, 24 h; GLP-1R form is constitutively active; Potency, µM (top dose mostly 38.3 µM), for inactives: at the top dose activity change, negative = inhibition, actives largely listed as inhibitors; hit rate 1.6% among 410,000; further: potency means the concentration at half of the fitted maximal effect; on the % scale 0 is the no-effect control and ±100 the full control effect; nearly all actives have a fitted effect of over 55% in size
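GLP-1R inverse agonism mode: basal reporter luminescence in engineered HEK293 cells measured after one day of compound exposure at 37 deg C, with a 12 min room-temperature detection step.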
GLP-1R agonist: activates the human GLP-1 receptor; P43220; HEK293 GLP-1R CRE-luciferase, luminescence, 4-6 h; cells express a hypersensitive GLP-1R form; Potency, µM (highest dose often 45.6 µM), without a hit: at the top dose activation, most hits filed as activators; hit rate 0.007% among 380,000; AID 624172; further: potency means the concentration at half of the fitted maximal effect; % of control where 0% means no effect
D3 antag: antagonists of human D3 dopamine receptor. D3R cells, DiscoveRx beta-arrestin luminescence, antagonist mode; active compounds read low. max response, negative = inhibition, %. P35462. hit rate 2.5% among 360,000. AID 652054; in the data active means max response below about -50%; inconclusive means no clear call, values can overlap the other calls; further: on the % scale 0 is the no-effect control and ±100 the full control effect
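Cells expressing the human receptor were seeded at 1500 cells/well, incubated overnight at 37 degrees C in 5% CO2, then exposed to library compounds with dopamine controls for 90 minutes at 37 degrees C before luminescent detection.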
Numbers without * were called inactive; u = inconclusive; x = no result shown. Hits are enriched below; roughly 4.3% of the tested compounds scored in any of these assays. Unless noted, the call rests on the fitted dose curve; in most records, active means well fitted curve in the direction sought with a large enough effect; inconclusive means small, poorly fitted or top-dose-only effect, or another doubt; inactive means no such curve, though single readings can be large; an effect the other way counts as inactive or inconclusive.

SMILES	D3 ag	GLP-1R inv ag	GLP-1R agonist	D3 antag
COC(=O)c1ccc(Oc2cc(C)nc(-n3nc(C)cc3C)n2)cc1	-28	3%	32%	-82*
CCCCNc1nc2c(S(=O)(=O)c3ccc(C)cc3)nnn2c2ccsc12	-11	40%	x	x
Cc1ccccc1OCc1nc2ccccc2n1C	-11	-11%	6%	3
Cc1cccc(N2CCn3c2nc2c3c(=O)n(C/C=C/c3ccccc3)c(=O)n2C)c1	8	3%	x	x
CN(C)c1cccc(C(=O)Nc2nc3ccccc3[nH]2)c1	-15	3.5µM*	-5%	u
O=C(NCc1cccc(F)c1)c1cccc2c1C(=O)c1ccc(N3CCOCC3)cc1S2(=O)=O	56*	5%	-3%	21
N=c1c(C(=O)NCc2ccco2)cc2c(=O)n3ccccc3nc2n1Cc1ccccc1	-10	49%	3%	-51*
O=C1C(c2ccc(C(F)(F)F)cc2)=C(Nc2ccc(Cl)cc2)c2ccccc21	4	-15%	x	x
COc1cc(NC(=O)CN(C)C2CCCCC2)c(C)cc1[N+](=O)[O-]	2	-21%	17%	17
Nc1c(C(=O)Nc2ccccc2)sc2nc3c(c(-c4ccco4)c12)CCC3	7	u	1%	-60*
CN(C)c1ccc(CNC(=O)c2cccc(NC(=O)N3CCSc4ncccc43)c2)cc1	7	-5%	x	x
Cc1ccc(NC(=O)Cn2ncc(Cl)c(Cl)c2=O)cc1S(=O)(=O)N1CCCCC1	-14	u	-7%	-58*
CC(C)C(=O)N1CCN(c2ccc(NC(=O)c3ccc([N+](=O)[O-])o3)cc2)CC1	-7	45%	2%	u
NC(=O)OC[C@@H]1[C@H](NC(=O)/C(=N/OCC(=O)O)c2csc(N)n2)C(=O)N1S(=O)(=O)O	x	x	-1%	x
NC1(c2ccc(-c3nc4ccn5c(=O)[nH]nc5c4cc3-c3ccccc3)cc2)CCC1	-19	x	10%	x
Cc1cc([N+](=O)[O-])c2ccccc2c1NS(=O)(=O)c1ccccc1	-9	10µM*	12%	u
COc1ccccc1/C=C/CN1CCC(Oc2ccc(C(=O)N3CCCC3)cc2)CC1	-13	u	-3%	-68*
C(=C\c1ccccc1)/CN1CCN(C(CCc2ccccc2)c2nnnn2C2CCCC2)CC1 (configuration not stated)	-17	u	2%	-116*
CCCCOC(=O)c1ccc(Nc2ncnc3nc[nH]c23)cc1	-1	3%	-3%	-22
Cc1ccc(S(=O)(=O)Nc2cccc3ncccc23)cc1	-2	2%	6%	-18
CN1CCN(Cc2cc(=O)oc3cc4c(cc23)CCC4)CC1	-8	0%	-4%	u
Cc1ccc(CSC2=NC(C)(C)Nc3ccccc32)c(C)c1	1	10µM*	x	x
CCCCN(C)CCCNC(=O)c1ccc2c(c1)N(CC)C(=O)c1ccccc1S2=O (configuration not stated)	-39	-10%	3%	-84*
CCCc1[nH]c2ccc(C#N)cc2c1CCC	14	10µM*	-2%	7
COc1ccccc1C(=O)N1CCN=C1c1ccccc1	34*	-1%	5%	-9
SMILES	D3 ag	GLP-1R inv ag	GLP-1R agonist	D3 antag
Cc1ccc(CN2C(=O)c3ccccc3Sc3ccc(C(=O)N4CCOCC4)cc32)cc1	8	u	x	x
CCc1cccc2c(-c3ccccc3)nc(SCC(=O)Nc3ccccc3OC)nc12	-1	-1%	x	x
CC1CN(c2nc(-c3ccc(Br)cc3)nnc2-c2ccccc2)CC(C)N1 (configuration not stated)	3	2.8µM*	5%	20
O=C(NCCCN1CCc2ccccc2C1)C1CCN(S(=O)(=O)N2CCC3(CC2)OCCO3)CC1	-12	2%	-3%	-65*
S=c1nc[nH]c2c1cnn2-c1ccccc1	3	11%	16%	31
COc1ccccc1C1C([N+](=O)[O-])=CC([N+](=O)[O-])=CN1C (configuration not stated)	-5	26%	9%	-1
CCOc1ccccc1N1CCN(c2ncnc3scc(-c4ccc(OC)cc4)c23)CC1	9	u	-1%	104
c1ccc(CNc2nc(N3CCN(Cc4ccccc4)CC3)nc3ccccc23)cc1	-30	4µM*	9%	-93*
O=C(COc1cccc2cccnc12)Nc1ccccc1	-7	1%	5%	-17
Cc1nc(Nc2nc(CSc3nc4ccccc4[nH]3)cc(=O)[nH]2)nc2ccccc12	8	1.1µM*	-4%	82
Cc1ccc(OCC(=O)NCC2(N(C)C)CCCCC2)cc1C	-10	-27%	x	x
O=C(NCCCN1CCOCC1)c1ccc2c(c1)N(Cc1ccc(F)cc1)CCS2	-9	2.2µM*	0%	-21
CN1CCN(C(=O)C23CCC(C)(c4nc5ccccc5nc42)C3(C)C)CC1 (configuration not stated)	-8	-10%	3%	-51*
Cc1ccc(N=Cc2cc3c(cc2[N+](=O)[O-])OCO3)cc1[N+](=O)[O-]	0	-15%	-6%	-8
Cn1c(=O)oc2cc(S(=O)(=O)NCCN3CCN(c4ccccc4F)CC3)ccc21	11	-11%	8%	-54*
COc1cc2c(C(=O)N3CCN(C)CC3)c(C)n(-c3ccccc3)c2cc1Br	2	-4%	-16%	2
COc1ccc(C2c3ccc4ccccc4c3Oc3ncn(CCCN(C)C)c(=N)c32)cc1 (configuration not stated)	-10	4.5µM*	21%	-25
CCn1c(/C=C/c2c(C)n(CC)c3ccccc23)nc2ccccc2c1=O	35*	13%	-4%	57
CCOC(=O)C1CCN(CC(=O)Nc2c(C(=O)OC)[nH]c3ccc(Cl)cc23)CC1	13	u	0%	-3
N#Cc1c(N2CCN(c3ccc(F)cc3)CC2)nc(N)c2c(N)nc3c(c12)CC(=O)N3C1CC1	0	2%	0%	12
COc1cccc(C2=CC(=O)C[C@H](c3ccc(F)cc3)C2)c1	-44	u	-2%	u
CN(C)c1cccc(C(=O)Nc2ccc3nc4n(c(=O)c3c2)CCCCC4)c1	-2	-3%	14%	-61*
O=C(O)c1ccc(Sc2nnnn2-c2ccccc2)c([N+](=O)[O-])c1	1	6%	-4%	-64*
CC(=O)NC1CC(=O)N(c2ccc3c(c2)OCCO3)C1 (configuration not stated)	-8	6%	x	x
CCCc1ccc(C(=O)NNc2cccc(C)c2)cc1	3	2.8µM*	12%	-13
CC(C)N(C(=O)Cn1cc(S(=O)(=O)CC(=O)Nc2ccccc2)c2ccccc21)C(C)C	-5	-21%	-17%	12
Cc1oc2cc3oc(=O)c(CCC(=O)NCCN4CCOCC4)c(C)c3cc2c1C	41*	36%	6%	9
c1ccc(CN2CCN(Cc3nnc(-c4ccccc4)o3)CC2)cc1	-2	14%	13%	3
Cc1ccc(C(=O)NCCOC23CC4CC(CC(C4)C2)C3)cc1	-11	u	3%	-25
O=C(c1cccs1)N1CCN(CCCc2ccccc2)CC1	-6	-10%	1%	-65*
